Experimental findings from publication PMC5540273 (PLoS ONE, 2017) are described below.

Test systems include RIOK1; RIOK2; RIOK3; RIPK1; RIPK2; RIPK4; RIPK5; ROCK1; ROCK2; ROS1.
Holding throughout (details): concentration: 1 μM,replicates: in singlicate; n = 1
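Note: KINOMEscan kinase panel screen.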

For the compound `CC(C(=O)NC1CCN(c2ccnc(Nc3ccc(F)cc3)n2)C1)c1ccc(Cl)cc1` (centres unmarked) [GSK1379713], the “%Inh” value was 35% in the assay on RIOK1; 0% in the assay with RIOK2; 0% in the assay on RIOK3; 6% with RIPK1; 0% in the assay on RIPK2; 0% with RIPK4. For the same compound, the “%Inh” value in the assay on RIPK5 is reported as 0%; in the assay on ROCK1, 27%; with ROCK2 it was 10%; with ROS1, 53%.

`CN(c1ccccc1CNc1nc(Nc2ccc3c(c2)CC(=O)N3)ncc1C(F)(F)F)S(C)(=O)=O`: the “%Inh” value with RIOK1 is listed as 41%; with RIOK2, 0%; in the assay with RIOK3, 61%; in the assay on RIPK1, 0%; in the assay with RIPK2, 0%; with RIPK4 it was 0%. For the same compound, the “%Inh” value in the assay on RIPK5 was determined as 27%; in the assay with ROCK1 it was 0%; in the assay with ROCK2, 0%; in the assay on ROS1, 96.5%.

For `COC(=O)c1cccc(NC(=O)NC2CCN(c3ccnc(NCc4ccc(F)cc4)n3)CC2)c1` [GSK1379860], the “%Inh” value in the assay on RIOK1 was determined as 22%; in the assay with RIOK2 it was 0%; in the assay on RIOK3, 6%; in the assay with RIPK1, 0%; in the assay with RIPK2 it was 0%; in the assay on RIPK4 it was 5%. For the same compound, the “%Inh” value in the assay on RIPK5 turned out to be 0%; with ROCK1, 25%; with ROCK2, 19%; in the assay on ROS1, 8%.

With `Nc1nccc(-c2ccc3c(N)n[nH]c3c2)n1` [GSK1034945], the “%Inh” value worked out at 96.5% with RIOK1; 52% in the assay on RIOK2; 91.2% in the assay with RIOK3; 3% in the assay with RIPK1; 14% with RIPK2; 77% with RIPK4. The “%Inh” value in the assay with RIPK5 is listed as 0%; with ROCK2, 56%; in the assay on ROS1, 0%.

For the compound `CCn1c(-c2nonc2N)nc2cncc(CNC3CCNCC3)c21.Cl` [SB-747651], the “%Inh” value was found to be 30% with RIOK1; 0% in the assay with RIOK2; 6% in the assay on RIOK3; 0% with RIPK1; 5% in the assay with RIPK2; 19% in the assay on RIPK4. Also, the “%Inh” value with RIPK5 and in the assay with ROS1 was 0% each time.

Turning to `Cc1ccc(CC(=O)N2CCc3cc(-c4cn(C)c5ncnc(N)c45)ccc32)cc1` [GSK2634758], the “%Inh” value with RIOK1 was found to be 25%; in the assay with RIOK2, 0%; with RIOK3, 0%; in the assay on RIPK1 it was 100%; in the assay with RIPK2, 76%; in the assay on RIPK4, 0%. Besides, the “%Inh” value turned out to be 62% in the assay on RIPK5, 0% in the assay with ROCK1, 21% in the assay with ROCK2 and 9% with ROS1.

As for `CCNCC(Cc1ccccc1)NC(=O)c1cc(Br)c(-c2ccnc3[nH]ccc23)s1.Cl.Cl` (centres unmarked) [GSK1383280], the “%Inh” value worked out at 61% in the assay with RIOK1; 61% in the assay on RIOK2; 72% in the assay with RIOK3; 0% in the assay with RIPK1; 0% in the assay on RIPK2; 20% in the assay on RIPK4. Further, the “%Inh” value amounted to 32% in the assay with RIPK5, 99.8% in the assay with ROCK1, 99.6% in the assay with ROCK2 and 44% in the assay with ROS1.

`CC(=O)Nc1nc2cnc(Nc3cc(NC(=O)c4cccc(CC(C)(C)C#N)c4)ccc3C)nc2s1`: the “%Inh” value is 0% in the assay on RIOK1; 22% with RIOK2; 0% in the assay with RIOK3; 0% in the assay with RIPK1; 0% with RIPK2; 25% in the assay with RIPK4. Besides, the “%Inh” value in the assay on RIPK5 was 0%; in the assay on ROCK1 it was 19%; in the assay on ROCK2, 0%; with ROS1, 6%.

`COc1cc2c(Nc3ccc(NC(=O)c4ccccc4)cc3)ncnc2cc1OCCCN1CCOCC1` [GSK301329]: the “%Inh” value was 26% in the assay on RIOK1; 14% in the assay with RIOK2; 21% in the assay with RIOK3; 0% in the assay on RIPK1; 55% with RIPK2; 0% in the assay with RIPK4. Besides, the “%Inh” value in the assay with RIPK5 was 2%; in the assay with ROCK1, 1%; in the assay with ROCK2, 0%; in the assay with ROS1 it was 3%.

Consider `Cc1cccc2c(-c3ccncc3)c(-c3ccc(F)cc3)nn12.Cl` [GW461487], for which the “%Inh” value amounted to 0% in the assay with RIOK1; 100% with RIOK2; 0% in the assay with RIOK3; 0% in the assay with RIPK1; 48% in the assay on RIPK2; 0% with RIPK4. For the same compound, the “%Inh” value with RIPK5 stood at 0%; in the assay on ROCK1, 18%; in the assay on ROCK2, 12%; in the assay with ROS1, 0%.

As to `C[C@@H]1CNc2c(sc3ccc4nc(-c5ccc(O)cc5)ccc4c23)C(=O)N1`, the “%Inh” value in the assay with RIOK1 amounted to 0%; in the assay with RIOK2, 18%; in the assay on RIOK3, 3%; in the assay on RIPK1, 0%; in the assay with RIPK2, 27%; in the assay on RIPK4 it was 3%. Also, the “%Inh” value is on record as 27% with RIPK5, 65% in the assay with ROCK1, 51% in the assay with ROCK2 and 0% with ROS1.

`CC(C)S(=O)(=O)N1CCN(Cc2ccc3c(c2)nc(NC(=O)c2ccsc2)n3C[C@H](O)c2ccccc2)CC1` [GW635815]: the “%Inh” value in the assay on RIOK1 came out at 36%; with RIOK2, 33%; with RIOK3, 25%; in the assay on RIPK1 it was 20%; with RIPK2, 4%; with RIPK4 it was 7%. Besides, the “%Inh” value is 0% with RIPK5, 66% in the assay with ROCK1, 63% with ROCK2 and 20% with ROS1.

With `C[C@@H](Oc1cc(-n2cnc3ccc(-c4ccncc4)cc32)sc1C(N)=O)c1ccccc1Cl` [GSK483724], the “%Inh” value with RIOK1 was found to be 93%; in the assay on RIOK2 it was 70%; in the assay on RIOK3, 73%; with RIPK1, 40%; with RIPK2 it was 26%; in the assay on RIPK4, 0%. Moreover, the “%Inh” value amounted to 3% with RIPK5, 23% in the assay with ROCK1, 19% in the assay with ROCK2 and 42% with ROS1.

Take `COc1cccc(OC)c1C(=O)Nc1cccc(-c2nn3ccccc3c2-c2ccnc(Nc3cccc(F)c3)n2)c1` [GSK361065]: the “%Inh” value in the assay on RIOK1 was 43%; in the assay on RIOK2, 2%; with RIOK3, 19%; in the assay on RIPK1, 17%; in the assay with RIPK2, 38%; in the assay with RIPK4, 9%. The “%Inh” value in the assay on RIPK5 is 32%; in the assay on ROCK1, 0%; with ROCK2, 14%; in the assay with ROS1, 4%.

Regarding `Cc1ccc(C(=O)Nc2ccc(Oc3ccc4nc(NC(=O)C5CC5)cn4c3)c(F)c2)c(=O)n1-c1ccccc1`, the “%Inh” value worked out at 0% in the assay with RIOK1; 0% with RIOK2; 9% with RIOK3; 99.9% with RIPK1; 12% with RIPK2; 0% in the assay on RIPK4. The “%Inh” value in the assay with RIPK5, in the assay on ROCK1, in the assay on ROCK2 and with ROS1 was 0% in each case.

As to `C[C@@H](Oc1cc(-n2cnc3cc(-c4cnn(C)c4)ccc32)sc1C(N)=O)c1ccccc1Cl` [GSK580432], the “%Inh” value in the assay with RIOK1 was determined as 100%; with RIOK2 it was 25%; with RIOK3, 82%; in the assay on RIPK1 it was 39%; in the assay on RIPK2, 10%; in the assay on RIPK4, 0%. Moreover, the “%Inh” value with RIPK5 worked out at 15%; in the assay with ROCK1, 14%; in the assay on ROCK2, 11%; in the assay on ROS1, 27%.

On to `Cl.Cl.NC[C@H](CC1CCCCC1)NC(=O)c1ccc(-c2ccnc3[nH]ccc23)s1` [GSK1581428], for which the “%Inh” value was 100% in the assay on RIOK1; 45% in the assay on RIOK2; 90.1% with RIOK3; 0% in the assay with RIPK1; 0% in the assay on RIPK2; 0% with RIPK4. Further, the “%Inh” value in the assay with RIPK5 was found to be 0%; in the assay with ROCK1, 100%; with ROCK2, 98.9%; in the assay with ROS1, 26%.
